According to PubChem BioAssay (Tox21):
Where “and” joins values, the source holds several entries; their conditions need not be identical. Equal values may be shown once. Results filed as inconclusive are left out. More than one record can exist for a structure, and the calls need not agree. Calls of active or inactive are those of the source. Calls follow the shape of the dose curve; as a rule, active = well fitted curve in the direction sought with a large enough effect in the repeat runs; inconclusive = weak or mixed curves; inactive = no such curve, though single readings can be large; an effect the other way counts as inactive or inconclusive.

Key:
[1] = qHTS RealTime-Glo MT Cell Viability Assay in HEK293 cells - 16 hour (AID 1224872); also: nearly all actives have a fitted effect of over 50% in size; also: potency is read from the fitted curve at half-maximal effect
How it was run: (§1)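 Cells + reagent dispensed (600 cells/well, HEK293) → 5 h at 37 C/5% CO2 → 23 nL compound in DMSO pinned → 40 h at 37 C → luminescence read at 0, 8, 16, 24, 32, 40 h.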

[2] = qHTS RealTime-Glo MT Cell Viability Assay in HepG2 cells - 8 hour (AID 1224873); also: nearly all actives have a fitted effect of over 55% in size; also: potency is read from the fitted curve at half-maximal effect
How it was run: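 HepG2 cells mixed with RealTime-Glo MT reagents (NanoLuc plus cell-permeant prosubstrate) were seeded at 600 cells/well, incubated 5 h at 37 C/5% CO2, then pinned with compounds in DMSO; nonlytic luminescence tracked viability during 40 h treatment.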

[3] = qHTS RealTime-Glo MT Cell Viability Assay in HEK293 cells - 40 hour (AID 1224874); conditions: RealTime-Glo luminescence; max response: stronger effect = lower value; also: nearly all actives have a fitted effect of over 50% in size; also: potency is read from the fitted curve at half-maximal effect
How it was run: (§2)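 Luminescence readout at each listed time point; HEK293, 600 cells/well, RealTime-Glo MT reagent added with cells; compounds pinned (23 nL in DMSO) after 5 h at 37 C; continuous culture at 37 C.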

[4] = A CellTox Green Cytotoxicity Assay to monitor cytotoxicity in HEK293 cells - 24 hour (AID 1224875); also: nearly all actives have a fitted effect of over 45% in size; also: potency is read from the fitted curve at half-maximal effect
How it was run: (§3)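 Read-out: fluorescence of a cell-impermeant cyanine dye staining DNA of dead cells, proportional to cytotoxicity. HEK293, 600 cells/well with reagent, compound (23 nL DMSO) added after 5 h; reads at 0, 8, 16, 24, 32, 40 h.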

[5] = A CellTox Green Cytotoxicity Assay to monitor cytotoxicity in HepG2 cells - 16 hour (AID 1224876); also: nearly all actives have a fitted effect of over 45% in size; also: potency is read from the fitted curve at half-maximal effect
How it was run: (§4)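 HepG2, 600 cells/well premixed w/ CellTox Green; 5 h settle, 37 C/5% CO2; pintool cpd add (DMSO); 37 C, 40 h; fluorescence read at 0, 8, 16, 24, 32, 40 h.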

[6] = A CellTox Green Cytotoxicity Assay to monitor cytotoxicity in HepG2 cells - 24 hour (AID 1224878); also: nearly all actives have a fitted effect of over 45% in size; also: potency is read from the fitted curve at half-maximal effect
How it was run: as §4

[7] = A CellTox Green Cytotoxicity Assay to monitor cytotoxicity in HepG2 cells - 40 hour (AID 1224879); also: nearly all actives have a fitted effect of over 40% in size; also: potency is read from the fitted curve at half-maximal effect
How it was run: as §4

[8] = qHTS RealTime-Glo MT Cell Viability Assay in HEK293 cells - 0 hour (AID 1224880); also: nearly all actives have a fitted effect of over 45% in size; also: potency is read from the fitted curve at half-maximal effect
How it was run: as §2

[9] = A CellTox Green Cytotoxicity Assay to monitor cytotoxicity in HEK293 cells - 32 hour (AID 1224881); also: nearly all actives have a fitted effect of over 40% in size; also: potency is read from the fitted curve at half-maximal effect
How it was run: as §3

[10] = A CellTox Green Cytotoxicity Assay to monitor cytotoxicity in HepG2 cells - 0 hour (AID 1224882); also: nearly all actives have a fitted effect of over 35% in size
How it was run: as §4

[11] = A CellTox Green Cytotoxicity Assay to monitor cytotoxicity in HepG2 cells - 32 hour (AID 1224883); also: nearly all actives have a fitted effect of over 50% in size; also: potency is read from the fitted curve at half-maximal effect
How it was run: as §4

[12] = qHTS RealTime-Glo MT Cell Viability Assay in HepG2 cells - 16 hour (AID 1224885); also: nearly all actives have a fitted effect of over 50% in size; also: potency is read from the fitted curve at half-maximal effect
How it was run: (§5)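 Real-time, nonlytic viability: 600 HepG2 cells/well mixed with NanoLuc enzyme plus prosubstrate; 5 h settle, compound (DMSO) added by pintool; luminescence monitored over 40 h at 37 C.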

[13] = qHTS RealTime-Glo MT Cell Viability Assay in HEK293 cells - 24 hour (AID 1224886); also: nearly all actives have a fitted effect of over 50% in size; also: potency is read from the fitted curve at half-maximal effect
How it was run: as §1

[14] = qHTS RealTime-Glo MT Cell Viability Assay in HEK293 cells - 8 hour (AID 1224887); also: nearly all actives have a fitted effect of over 50% in size; also: potency is read from the fitted curve at half-maximal effect
How it was run: as §2

[15] = A CellTox Green Cytotoxicity Assay to monitor cytotoxicity in HEK293 cells - 16 hour (AID 1224888); also: nearly all actives have a fitted effect of over 35% in size
How it was run: as §3

[16] = A CellTox Green Cytotoxicity Assay to monitor cytotoxicity in HepG2 cells - 8 hour (AID 1224890); also: nearly all actives have a fitted effect of over 45% in size; also: potency is read from the fitted curve at half-maximal effect
How it was run: as §4

[17] = qHTS assay to identify small molecule antagonists of the estrogen receptor alpha (ER-alpha) signaling pathway using the BG1 cell line in the presence of 0.1 nM 17-beta-estradiol - cell viability counter screen (AID 1259241); also: nearly all actives have a fitted effect of over 40% in size; also: potency is read from the fitted curve at half-maximal effect
How it was run: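 Viability in VM7Luc4E2 cells after 22 hr compound exposure under 0.1 nM 17beta-estradiol stimulation, by CellTiter-Fluor.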

[18] = qHTS RealTime-Glo MT Cell Viability Assay in HepG2 cells - 32 hour (AID 1224877); also: nearly all actives have a fitted effect of over 55% in size; also: potency is read from the fitted curve at half-maximal effect
How it was run: as §5

[19] = qHTS RealTime-Glo MT Cell Viability Assay in HepG2 cells - 0 hour (AID 1224889); also: nearly all actives have a fitted effect of over 50% in size
How it was run: as §5

[20] = A CellTox Green Cytotoxicity Assay to monitor cytotoxicity in HEK293 cells - 8 hour (AID 1224884); also: nearly all actives have a fitted effect of over 35% in size
How it was run: as §3
% is scaled to controls: 0 for no effect and ±100 for the full control effect.

O=C1C=CC(=O)c2ccccc21
active: Potency [1] 5.49 µM | Potency [2] 17.4 µM | Potency [3] 4.9 µM | Potency [4] 6.92 µM | Potency [5] 13.8 µM | Potency [6] 12.3 µM | Potency [7] 12.3 µM | Potency [8] 12.3 µM | Potency [9] 6.16 µM | Potency [11] 12.3 µM | Potency [12] 19.5 µM | Potency [13] 5.49 µM | Potency [14] 6.16 µM | Potency [16] 15.5 µM | Potency [17] 19.3 µM
inactive: Potency [10] | Potency [15]

O=[N+]([O-])c1ccc2ccc3cccc4ccc1c2c34
inactive: Potency [1] | Potency [2] | max response [3] -23.8% | Potency [5] | Potency [18] | Potency [6] | Potency [8] | Potency [10] | Potency [11] | Potency [12] | Potency [13] | Potency [14] | Potency [19]

O=C1c2ccccc2C(=O)C1C(=O)C(c1ccccc1)c1ccc(Cl)cc1 (centres undefined)
active: Potency [5] 49 µM | Potency [6] 54.9 µM | Potency [11] 54.9 µM | Potency [16] 49 µM
inactive: Potency [1] | Potency [2] | max response [3] -21.2% | Potency [8] | Potency [9] | Potency [10] | Potency [12] | Potency [13] | Potency [14]

O=c1[nH]c2ccccc2n1CCCN1CCC(n2c(=O)[nH]c3cc(Cl)ccc32)CC1
inactive: Potency [2] | Potency [4] | Potency [5] | Potency [8] | Potency [9] | Potency [10] | Potency [20] | Potency [12] | Potency [15] | Potency [16] | Potency [17]
active: Potency [1] 9.52 µM | Potency [3] 10.7 µM | Potency [6] 21.3 µM | Potency [11] 21.3 µM | Potency [13] 9.52 µM | Potency [14] 9.52 µM

COP(=O)(CCC(=O)NCO)OC
inactive: Potency [1] | Potency [2] | max response [3] 14% | Potency [4] | Potency [5] | Potency [7] | Potency [8] | Potency [9] | Potency [10] | Potency [11] | Potency [20] | Potency [12] | Potency [13] | Potency [14] | Potency [15] | Potency [19] | Potency [16] | Potency [17]

ClC1=C(Cl)[C@]2(Cl)[C@@H]3[C@@H](Cl)[C@H](Cl)C[C@@H]3[C@@]1(Cl)C2(Cl)Cl
inactive: Potency [1] | Potency [2] | max response [3] 7.93% | Potency [5] | Potency [18] | Potency [8] | Potency [10] | Potency [11] | Potency [20] | Potency [12] | Potency [13] | Potency [14] | Potency [19] | Potency [17]

CC(C)(O)c1cnn2c(-c3ccc(F)c(-c4c(F)cccc4C#N)c3)cnc2n1
inactive: Potency [2] | Potency [4] | Potency [5] | Potency [6] | Potency [7] | Potency [10] | Potency [11] | Potency [20] | Potency [12] | Potency [15] | Potency [16] | Potency [17]
active: Potency [1] 5.49 µM | Potency [3] 4.9 µM | Potency [13] 5.49 µM | Potency [14] 6.16 µM

Oc1ccc(C(=C(Cl)Cl)c2ccc(O)cc2)cc1
inactive: Potency [2] | Potency [4] | Potency [5] | Potency [6] | Potency [7] | Potency [8] | Potency [9] | Potency [11] | Potency [20] | Potency [12] | Potency [15] | Potency [19] | Potency [16] | Potency [17]
active: Potency [1] 43.6 µM | Potency [3] 43.6 µM | Potency [13] 38.8 µM

COP(N)(=S)OC
inactive: Potency [1] | Potency [2] | max response [3] 0.707% | Potency [4] | Potency [5] | Potency [6] | Potency [7] | Potency [8] | Potency [9] | Potency [10] | Potency [11] | Potency [20] | Potency [12] | Potency [13] | Potency [14] | Potency [19] | Potency [16] | Potency [17]

BrC(Br)C(Br)(Br)Br
inactive: Potency [2] | Potency [5] | Potency [18] | Potency [8] | Potency [10] | Potency [20] | Potency [12] | Potency [16] | Potency [17]
active: Potency [1] 43.9 µM | Potency [3] 27.7 µM | Potency [13] 24.7 µM

CCOC(=O)CC(=O)CCl
inactive: Potency [2] | Potency [5] | Potency [18] | Potency [8] | Potency [11] | Potency [20] | Potency [12] | Potency [15] | Potency [19] | Potency [16] | Potency [17]
active: Potency [1] 38.9 µM | Potency [3] 43.6 µM | Potency [13] 43.6 µM

CC(C)CC(C)Nc1ccc(Nc2ccccc2)cc1 (centres undefined)
inactive: Potency [5] | Potency [6] | Potency [16]
active: Potency [1] 19.2 µM | Potency [2] 42.9 µM | Potency [3] 21.5 µM | Potency [9] 48.2 µM | Potency [13] 21.5 µM | Potency [14] 19.2 µM | Potency [17] 53.5 µM

C=CC(=O)OCC(COC(=O)C=C)(COC(=O)C=C)COC(=O)C=C
inactive: Potency [5] | Potency [8] | Potency [10] | Potency [20] | Potency [15] | Potency [19]
active: Potency [1] 3.89 µM | Potency [2] 3.09 µM | Potency [3] 3.89 µM | Potency [18] 5.49 µM | Potency [6] 49 µM | Potency [7] 21.9 µM | Potency [9] 27.5 µM | Potency [11] 38.9 µM | Potency [12] 4.9 µM | Potency [13] 3.89 µM | Potency [17] 19.3 µM

Clc1ccc(C(c2ccc(Cl)cc2)C(Cl)(Cl)Cl)cc1
inactive: Potency [2] | Potency [5] | Potency [18] | Potency [8] | Potency [10] | Potency [11] | Potency [20] | Potency [12] | Potency [15] | Potency [19] | Potency [16] | Potency [17]
active: Potency [1] 39.2 µM | Potency [3] 39.2 µM | Potency [13] 39.2 µM and 43.6 µM | Potency [14] 39.2 µM
55.3 µM (active) and inactive: Potency [9]
inactive and 54.9 µM (active): Potency [7]
